Here are results for 6 sequences from paper PMC11006913.

Holding throughout (test): PBM; 200 nM protein, PBS
Settings in all cases: dsDNA, one strand shown

Assay [1] concerns the target NKX2-5 (Homo sapiens, UniProt P52952 125-210, R139K).
The target in assay [2] is T1, NKX2-4 (Homo sapiens, UniProt Q9H2Z4 175-261, P217L).
T1 sequence: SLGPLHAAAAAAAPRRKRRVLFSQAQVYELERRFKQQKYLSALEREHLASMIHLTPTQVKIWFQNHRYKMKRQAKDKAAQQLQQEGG

Assay [3] addresses T2, NKX2-4 (Homo sapiens, UniProt Q9H2Z4 175-261, T231S).
T2 sequence: T1 sequence with L43P, T57S

Assay [4] concerns the target T3, NKX2-4 (Homo sapiens, UniProt Q9H2Z4 175-261).
T3 sequence: T1 sequence with L43P

Assay [5] addresses T4, NKX2-6 (Homo sapiens, UniProt A6NCS4 118-204, R150C).
T4 sequence: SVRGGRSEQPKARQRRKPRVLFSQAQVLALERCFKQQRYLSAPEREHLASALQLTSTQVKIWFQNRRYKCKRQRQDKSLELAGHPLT

For assay [6], the target named is T5, NKX2-6 (Homo sapiens, UniProt A6NCS4 118-204).
T5 sequence: T4 sequence with C33R

Assay [7] has as its target T6, NKX2-4 (Homo sapiens, UniProt Q9H2Z4 175-261, R246Q).
T6 sequence: T1 sequence with L43P, R72Q

Assay [8] concerns the target T7, NKX2-6 (Homo sapiens, UniProt A6NCS4 118-204, F151L).
T7 sequence: T4 sequence with C33R, F34L

The target of assay [9] is NKX3-2 (Homo sapiens, UniProt P78367 192-278, P234S).
NKX3-2 (Homo sapiens, UniProt P78367 192-278, P234S), sequence (P78367 192-278 P234S): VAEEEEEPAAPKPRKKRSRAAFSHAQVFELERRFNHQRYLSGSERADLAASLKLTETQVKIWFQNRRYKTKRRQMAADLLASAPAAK
The target in assay [10] is NKX2-5 (Homo sapiens, UniProt P52952 125-210).
NKX2-5 (Homo sapiens, UniProt P52952 125-210), sequence (P52952 125-210): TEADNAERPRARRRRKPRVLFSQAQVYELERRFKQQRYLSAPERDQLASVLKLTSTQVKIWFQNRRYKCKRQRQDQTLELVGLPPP
Assay [11] concerns the target NKX3-2 (Homo sapiens, UniProt P78367 192-278).

Changes are numbered by the printed parent chain.

NKX3-2 (Homo sapiens, UniProt P78367 192-278), sequence (P78367 192-278): as the sequence (P78367 192-278 P234S) above, with S43P counted along it
NKX2-5 (Homo sapiens, UniProt P52952 125-210, R139K), sequence (P52952 125-210 R139K): as the sequence (P52952 125-210) above, with R15K counted along it

Take AAGTGGAG: the binding signal was 12.2 upbm affinity estimate (log intensity, higher = more binding, comparable within an allelic series) with NKX2-5 [1]; 12.4 upbm affinity estimate (log intensity, higher = more binding, comparable within an allelic series) in the assay with NKX2-4 [2]; 12.7 upbm affinity estimate (log intensity, higher = more binding, comparable within an allelic series) in the assay with NKX2-4 [3]; 12.3 upbm affinity estimate (log intensity, higher = more binding, comparable within an allelic series) with NKX2-4 [4]; 11.7 upbm affinity estimate (log intensity, higher = more binding, comparable within an allelic series) in the assay with NKX2-6 [5]; 13.3 upbm affinity estimate (log intensity, higher = more binding, comparable within an allelic series) in the assay with NKX2-6 [6]. For the same sequence, the binding signal is 12.8 upbm affinity estimate (log intensity, higher = more binding, comparable within an allelic series) with NKX2-4 [7]; 10.6 upbm affinity estimate (log intensity, higher = more binding, comparable within an allelic series) with NKX2-6 [8]; 12.7 upbm affinity estimate (log intensity, higher = more binding, comparable within an allelic series) in the assay with NKX3-2 [9]; 12.2 upbm affinity estimate (log intensity, higher = more binding, comparable within an allelic series) with NKX2-5 [10]; 12.8 upbm affinity estimate (log intensity, higher = more binding, comparable within an allelic series) in the assay with NKX3-2 [11].

In the case of CACTTATG, the binding signal in the assay with NKX2-5 [1] is 13 upbm affinity estimate (log intensity, higher = more binding, comparable within an allelic series); in the assay with NKX2-4 [2], 12.6 upbm affinity estimate (log intensity, higher = more binding, comparable within an allelic series); with NKX2-4 [3], 13 upbm affinity estimate (log intensity, higher = more binding, comparable within an allelic series); with NKX2-4 [4], 12.5 upbm affinity estimate (log intensity, higher = more binding, comparable within an allelic series); with NKX2-6 [5], 12.2 upbm affinity estimate (log intensity, higher = more binding, comparable within an allelic series); with NKX2-6 [6] it was 13.8 upbm affinity estimate (log intensity, higher = more binding, comparable within an allelic series). In addition, the binding signal is 13.1 upbm affinity estimate (log intensity, higher = more binding, comparable within an allelic series) with NKX2-4 [7]; 11.2 upbm affinity estimate (log intensity, higher = more binding, comparable within an allelic series) in the assay with NKX2-6 [8]; 12.8 upbm affinity estimate (log intensity, higher = more binding, comparable within an allelic series) with NKX3-2 [9]; 13 upbm affinity estimate (log intensity, higher = more binding, comparable within an allelic series) with NKX2-5 [10]; 12.9 upbm affinity estimate (log intensity, higher = more binding, comparable within an allelic series) with NKX3-2 [11].

Turning to CCACTTAG, the binding signal with NKX2-5 [1] was 13.1 upbm affinity estimate (log intensity, higher = more binding, comparable within an allelic series); in the assay with NKX2-4 [2] it was 12.7 upbm affinity estimate (log intensity, higher = more binding, comparable within an allelic series); with NKX2-4 [3] it was 13 upbm affinity estimate (log intensity, higher = more binding, comparable within an allelic series); in the assay with NKX2-4 [4], 12.6 upbm affinity estimate (log intensity, higher = more binding, comparable within an allelic series); with NKX2-6 [5], 12.2 upbm affinity estimate (log intensity, higher = more binding, comparable within an allelic series); in the assay with NKX2-6 [6], 14 upbm affinity estimate (log intensity, higher = more binding, comparable within an allelic series). Besides, the binding signal is 13.1 upbm affinity estimate (log intensity, higher = more binding, comparable within an allelic series) with NKX2-4 [7]; 11.1 upbm affinity estimate (log intensity, higher = more binding, comparable within an allelic series) with NKX2-6 [8]; 13.4 upbm affinity estimate (log intensity, higher = more binding, comparable within an allelic series) in the assay with NKX3-2 [9]; 13.1 upbm affinity estimate (log intensity, higher = more binding, comparable within an allelic series) with NKX2-5 [10]; 13.5 upbm affinity estimate (log intensity, higher = more binding, comparable within an allelic series) with NKX3-2 [11].

Take CCACTCAA: the binding signal is 12.5 upbm affinity estimate (log intensity, higher = more binding, comparable within an allelic series) in the assay with NKX2-5 [1]; 12.6 upbm affinity estimate (log intensity, higher = more binding, comparable within an allelic series) with NKX2-4 [2]; 13.1 upbm affinity estimate (log intensity, higher = more binding, comparable within an allelic series) in the assay with NKX2-4 [3]; 12.5 upbm affinity estimate (log intensity, higher = more binding, comparable within an allelic series) with NKX2-4 [4]; 11.8 upbm affinity estimate (log intensity, higher = more binding, comparable within an allelic series) in the assay with NKX2-6 [5]; 13.4 upbm affinity estimate (log intensity, higher = more binding, comparable within an allelic series) with NKX2-6 [6]. For the same sequence, the binding signal in the assay with NKX2-4 [7] was 13.1 upbm affinity estimate (log intensity, higher = more binding, comparable within an allelic series); with NKX2-6 [8], 10.7 upbm affinity estimate (log intensity, higher = more binding, comparable within an allelic series); with NKX3-2 [9], 12.6 upbm affinity estimate (log intensity, higher = more binding, comparable within an allelic series); with NKX2-5 [10], 12.3 upbm affinity estimate (log intensity, higher = more binding, comparable within an allelic series); with NKX3-2 [11], 12.7 upbm affinity estimate (log intensity, higher = more binding, comparable within an allelic series).

As to GCACTTGA, the binding signal with NKX2-5 [1] is 13.2 upbm affinity estimate (log intensity, higher = more binding, comparable within an allelic series); with NKX2-4 [2], 12.8 upbm affinity estimate (log intensity, higher = more binding, comparable within an allelic series); with NKX2-4 [3], 13.2 upbm affinity estimate (log intensity, higher = more binding, comparable within an allelic series); in the assay with NKX2-4 [4], 12.6 upbm affinity estimate (log intensity, higher = more binding, comparable within an allelic series); with NKX2-6 [5], 12.1 upbm affinity estimate (log intensity, higher = more binding, comparable within an allelic series); with NKX2-6 [6] it was 13.9 upbm affinity estimate (log intensity, higher = more binding, comparable within an allelic series). For the same sequence, the binding signal in the assay with NKX2-4 [7] was 13.4 upbm affinity estimate (log intensity, higher = more binding, comparable within an allelic series); with NKX2-6 [8], 11.4 upbm affinity estimate (log intensity, higher = more binding, comparable within an allelic series); with NKX2-5 [10], 13.1 upbm affinity estimate (log intensity, higher = more binding, comparable within an allelic series).

Take AAGCACTT: the binding signal is 12.7 upbm affinity estimate (log intensity, higher = more binding, comparable within an allelic series) with NKX2-5 [1]; 12.6 upbm affinity estimate (log intensity, higher = more binding, comparable within an allelic series) with NKX2-4 [2]; 12.9 upbm affinity estimate (log intensity, higher = more binding, comparable within an allelic series) with NKX2-4 [3]; 12.4 upbm affinity estimate (log intensity, higher = more binding, comparable within an allelic series) with NKX2-4 [4]; 11.8 upbm affinity estimate (log intensity, higher = more binding, comparable within an allelic series) with NKX2-6 [5]; 13.5 upbm affinity estimate (log intensity, higher = more binding, comparable within an allelic series) in the assay with NKX2-6 [6]. Further, the binding signal with NKX2-4 [7] was 13.1 upbm affinity estimate (log intensity, higher = more binding, comparable within an allelic series); in the assay with NKX2-6 [8], 11 upbm affinity estimate (log intensity, higher = more binding, comparable within an allelic series); with NKX3-2 [9], 12.5 upbm affinity estimate (log intensity, higher = more binding, comparable within an allelic series); with NKX2-5 [10] it was 12.5 upbm affinity estimate (log intensity, higher = more binding, comparable within an allelic series); with NKX3-2 [11], 12.6 upbm affinity estimate (log intensity, higher = more binding, comparable within an allelic series).
